Screens deposited in PubChem by National Center for Advancing Translational Sciences (NCATS).
Tau fluor counter – counter-screen for tau fibril formation inhibitors | tau K18 P301L Alexa594 fluorescence, heparin fibrillization | Potency, µM (top dose mostly 57.7 µM), for inactives: top-dose activity change, negative = decrease | 0.93% of 280,000 active; further: nearly all actives have a fitted effect of over 55% in size
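Human K18 P301L tau (15 uM unlabeled plus 0.24 uM Alexa 594-labeled, final) in 100 mM sodium acetate pH 7 was mixed with compound and 20 uM heparin and incubated 6 hr at 37 C.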
ALDH1A1 inh – blocks purified human ALDH1A1 activity; Potency, µM (highest dose often 75.3 µM), inactives show top-dose activity, negative = inhibition, hits mostly inhibitors; Purified ALDH1A1, NADH fluorescence, propionaldehyde substrate; 7.3% of 220,000 active; P00352; active means well fitted inhibition curve with a large enough effect, not every such curve was filed as active; inconclusive means small, poorly fitted or top-dose-only effect, or another doubt; inactive means no such curve, though single readings can be large or run the other way;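 further: plate controls were no enzyme wells and a reference inhibitor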
Tau ThT inhib – inhibitors of human tau fibril formation, thioflavin T binding; AID 1460; recombinant tau K18 P301L (four-repeat tau fragment), heparin-induced fibrillization, ThT fluorescence; 2.1% of 270,000 active; Potency, µM (doses to about 57.4 µM), for inactives: at the top dose activity, negative = inhibition, actives largely listed as inhibitors; further: nearly all actives have a fitted effect of over 55% in size
Target sequence (P10636 561-689 P618L limits assumed): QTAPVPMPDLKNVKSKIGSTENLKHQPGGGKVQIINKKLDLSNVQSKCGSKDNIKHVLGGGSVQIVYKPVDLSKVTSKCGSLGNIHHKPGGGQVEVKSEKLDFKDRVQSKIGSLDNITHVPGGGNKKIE
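Aggregation was driven by heparin (20 uM final) acting on recombinant tau […] bearing P301L in 100 mM sodium acetate pH 7; fibrils were detected with Thioflavin T.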
HPGD inh – HPGD (human) dehydrogenase inhibition; purified HPGD, NADH fluorescence kinetic, PGE2 substrate; 4.3% of 150,000 active; P15428; Potency, µM, inactives show top-dose activity change, negative = inhibition, usual class: inhibitors; active means well fitted inhibition curve with a large enough effect, not every such curve was filed as active; inconclusive means small, poorly fitted or top-dose-only effect, or another doubt; inactive means no such curve, though single readings can be large or run the other way
Target sequence (P15428 whole entry, looked up): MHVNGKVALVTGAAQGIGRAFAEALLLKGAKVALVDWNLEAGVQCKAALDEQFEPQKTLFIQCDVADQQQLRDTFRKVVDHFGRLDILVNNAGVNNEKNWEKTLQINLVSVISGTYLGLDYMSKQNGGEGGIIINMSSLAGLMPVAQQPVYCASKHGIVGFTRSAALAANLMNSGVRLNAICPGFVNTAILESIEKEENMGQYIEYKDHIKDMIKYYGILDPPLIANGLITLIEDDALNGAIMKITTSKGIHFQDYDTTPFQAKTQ
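20 nM HPGD preincubated 15 min at room temperature with compound in 50 mM Tris-HCl pH 8, 0.01% Tween 20. Started with 1 mM NAD+ and 30 uM prostaglandin E2; NADH fluorescence (360/450 nm) read 5 times over 30-s intervals, last minus first.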
NPSR antag – blocks cAMP signaling of the human neuropeptide S receptor. Potency, µM (series often up to 38.3 µM), inactives show at the top dose activity change, negative = inhibition, actives largely listed as inhibitors. CHO-NPSR cells, cAMP TR-FRET, antagonist mode. 1% of 220,000 active. AID 1461. Q6W5P4; further: nearly all actives have a fitted effect of over 50% in size
Tau fibril FP – blocks human tau fibril formation measured by polarization | P10636 | K18 P301L tau heparin fibrillization, Alexa594 FP, 6 h | Potency, µM (titrated, usually from 57.7 µM), for the others: top-dose activity, negative = inhibition, hits mostly inhibitors | 0.39% of 280,000 active | AID 1468; further: nearly all actives have a fitted effect of over 55% in size
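Steps: dispense K18 P301L tau (15 uM plus 0.24 uM Alexa 594 tracer, final) in pH 7 sodium acetate; add compound; add heparin (20 uM final); incubate 6 hr, 37 C; add ThT (30 uM final); after 1 hr ambient, read FP.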
Active calls of the source: *; [ ] = remark or other dose. A selection: hits, their analogues and other compounds. The true share with any hit is near 9.5%. Unless noted, the call rests on the fitted dose curve; in most records, active means well fitted curve in the direction sought with a large enough effect; inconclusive means small, poorly fitted or top-dose-only effect, or another doubt; inactive means no such curve, though single readings can be large; an effect the other way counts as inactive or inconclusive. Unless noted, on the % scale 0 is the no-effect control and ±100 the full control effect; potency means the concentration at half of the fitted maximal effect.

`N#Cc1nc(COc2ccccc2)oc1N1CCCCC1` gave Tau fluor counter -9.5%, ALDH1A1 inh 12.6µM*, Tau ThT inhib -9.6%, HPGD inh inconclusive, NPSR antag inconclusive and Tau fibril FP 2.4%.
Cn1c(O)c(N=Nc2ccc(F)cc2)c2ccccc21 was read as Tau fluor counter -12.2%, ALDH1A1 inh inconclusive, Tau ThT inhib 12.6µM*, NPSR antag -25.8% and Tau fibril FP -5.6%.
`Cc1ccccc1-n1nnnc1SCC(C)C` gave Tau fluor counter 1.9%, ALDH1A1 inh 1.12µM*, Tau ThT inhib 2.2%, NPSR antag -9.3% and Tau fibril FP -0.6%.
For O=S1(=O)C=CC(c2ccccc2)C1 (stereo not given) the results were Tau fluor counter -1.5%, Tau ThT inhib -0.9%, NPSR antag 14.8% and Tau fibril FP -10.9%.
For O=C(Nc1cc(S(=O)(=O)N2CCOCC2)ccc1N1CCCC1)c1cc(=O)[nH]c2ccccc12 the results were Tau fluor counter 14.0%, Tau ThT inhib 2.2%, NPSR antag -1.4% and Tau fibril FP 8.6%.
For Cc1ccc(C#CC[N+](C)(C)CC#Cc2ccccc2)cc1 the results were Tau fluor counter 13.8%, ALDH1A1 inh inconclusive, Tau ThT inhib inconclusive, NPSR antag -10.2% and Tau fibril FP 5.7%.
Screening O=C(CSc1nnc(-c2ccccc2)o1)N1CCc2ccccc2C1 returned Tau fluor counter -2.8%, ALDH1A1 inh -9.4%, Tau ThT inhib -15.7%, HPGD inh inconclusive, NPSR antag -5.9%[46.1 µM] and Tau fibril FP 3.0%.
For Cc1ccccc1OCC(=O)Nc1ccc(S(=O)(=O)N(Cc2ccccc2)c2ccccc2)cc1 the results were Tau fluor counter -22.0%, Tau ThT inhib 7.6% and Tau fibril FP inconclusive.
Screening Nn1c(Cc2cccc3ccccc23)nnc1SCc1ccccc1 returned Tau fluor counter -5.5%, ALDH1A1 inh 0.0%, Tau ThT inhib -7.2%, HPGD inh 12.6µM*, NPSR antag -14.3% and Tau fibril FP 1.9%.
`Cn1cccc1Cc1nnc(SCC(=O)Nc2ccc(Cl)cc2)n1-c1ccc(F)cc1` gave Tau fluor counter inconclusive, ALDH1A1 inh inconclusive, Tau ThT inhib 0.2%, HPGD inh -10.8%, NPSR antag -46.6% and Tau fibril FP -3.6%.
Screening CC(C)c1ccc(C2NC(=O)NC3=C2CCc2ccccc23)cc1 (stereo not given) returned Tau fluor counter -13.3%, ALDH1A1 inh inconclusive, Tau ThT inhib inconclusive, HPGD inh inconclusive, NPSR antag -31.5%[46.1 µM] and Tau fibril FP -6.3%.
`CCC(Sc1nc(-c2ccccc2)[nH]c1S(=O)(=O)c1ccc(C)cc1)C(=O)O` (stereo not given) gave Tau fluor counter -8.0%, Tau ThT inhib -7.2% and Tau fibril FP 0.4%.
For O=C(CS(=O)(=O)c1cccc2nsnc12)NCc1ccc(Cl)cc1 the results were Tau fluor counter -1.5%, Tau ThT inhib 1.2% and Tau fibril FP 1.1%.
For CCOCCCNC(C(=O)Nc1ccc(OC)c(Cl)c1)c1ccccc1 (stereo not given) the results were Tau fluor counter -10.0%, ALDH1A1 inh 2.24µM*, Tau ThT inhib -2.7%, NPSR antag -28.9% and Tau fibril FP 4.0%.
Screening CCOc1ccc(-c2nnc3sc(COc4ccccc4)nn23)cc1 returned Tau fluor counter -3.4%, ALDH1A1 inh 6.1%, Tau ThT inhib -14.7%, HPGD inh -5.1%, NPSR antag -16.2%[46.1 µM] and Tau fibril FP -2.1%.
`COc1ccc(NC(=O)Cn2nnc(-c3ccccc3NC(=O)C3CC3)n2)cc1` gave Tau fluor counter -19.9%, ALDH1A1 inh -0.4%, Tau ThT inhib -11.9%, NPSR antag -11.0%[46.1 µM] and Tau fibril FP -8.7%.
`O=c1cc(O)nc(SCc2ccccc2)n1-c1ccc(F)cc1` gave Tau fluor counter -7.7%, ALDH1A1 inh 1.9%, Tau ThT inhib -10.7%, HPGD inh 2.5%, NPSR antag -14.3%[46.1 µM] and Tau fibril FP -4.2%.
CCOC(=O)c1ccc2c(c1)[nH]c(=S)n2CC was read as Tau fluor counter -4.9%, ALDH1A1 inh 25.1µM*, Tau ThT inhib inconclusive, NPSR antag -16.0% and Tau fibril FP -6.4%.
Nc1nc2c([nH]c(=O)n2C2OC(CO)C(O)C2O)c(=O)[nH]1 (stereo not given) was read as Tau fluor counter -7.2%, ALDH1A1 inh 1.8%, Tau ThT inhib -2.0%, HPGD inh -6.7% and Tau fibril FP -2.7%.
`CCOc1ccccc1-n1c(SCC(N)=O)nnc1-c1ccco1` gave Tau fluor counter -2.9%, ALDH1A1 inh 25.1µM*, Tau ThT inhib 0.2%, HPGD inh -14.3%, NPSR antag -2.5%[46.1 µM] and Tau fibril FP 1.8%.
For O=C(CCCCCn1c(=O)[nH]c2ccsc2c1=O)NCc1cccs1 the results were Tau fluor counter 2.3%, ALDH1A1 inh 4.2%, Tau ThT inhib 5.6%, HPGD inh inconclusive, NPSR antag -10.6%[46.1 µM] and Tau fibril FP 0.0%.
For COCc1[nH]nc2c1C(c1ccc(OC)cc1)C(C#N)=C(N)O2 (stereo not given) the results were Tau fluor counter -11.0%, ALDH1A1 inh -8.7%, Tau ThT inhib -17.3%, HPGD inh -10.0%, NPSR antag -5.8%[46.1 µM] and Tau fibril FP -6.1%.
COC(=O)/C=C/c1cc(O)ccc1O was read as Tau fluor counter -26.9%, ALDH1A1 inh 28.2µM*, Tau ThT inhib inconclusive and Tau fibril FP -12.2%.
`C[C@H]1Cc2c(-c3ccccc3)nc3c(c2CO1)CN(C(=O)NCCc1c[nH]c2ccccc12)CC3` gave Tau fluor counter -3.0%[11.6 µM], ALDH1A1 inh 11.5%[13.5 µM], Tau ThT inhib 2.2%[11.5 µM], HPGD inh -0.2% and Tau fibril FP 2.9%[11.6 µM].
`O=[n+]1c2c(n([O-])c3cc(F)c(F)cc31)CCCC2` gave Tau fluor counter -5.7%, ALDH1A1 inh inconclusive, Tau ThT inhib -11.5%, HPGD inh 17.8µM*, NPSR antag -5.3%[46.1 µM] and Tau fibril FP -3.9%.
For COc1cccc(C2=CC(c3ccc(N(C)C)cc3)n3ncnc3N2)c1 (stereo not given) the results were Tau fluor counter inconclusive, ALDH1A1 inh 10µM*, Tau ThT inhib -11.5%, HPGD inh -20.0%, NPSR antag inconclusive and Tau fibril FP -16.4%.
For Cn1c(-c2cc(Br)ccc2O)n[nH]c1=S the results were Tau fluor counter 3.0%, ALDH1A1 inh 2.6%, Tau ThT inhib -2.6%, HPGD inh 14.1µM*, NPSR antag -3.2%[46.1 µM] and Tau fibril FP -3.3%.
`c1csc(-c2nc3nc4ccccc4nc3n2Cc2ccc3c(c2)OCO3)c1` gave Tau fluor counter -8.3%, ALDH1A1 inh inconclusive, Tau ThT inhib -17.0%, HPGD inh inconclusive, NPSR antag inconclusive and Tau fibril FP -1.3%.
For COc1ccc(C(=O)NCCC2=CCCCC2)cc1 the results were Tau fluor counter 0.4%, ALDH1A1 inh -1.7%, Tau ThT inhib -8.5%, HPGD inh -23.9%, NPSR antag 5.8% and Tau fibril FP 4.0%.
